Source: the supplement of paper PMC9254222
Over roughly 1,100 compounds, “Wnt reporter firefly/Renilla luciferase ratio relative to plate median” has its median near 1.1; the highest 2% begin near 1.6. For the sample, the highest values were picked, then their nearest neighbours and some compounds at random.

Test system: HEK293T (UBE3A T485A transfected, BAR Wnt reporter)
Test: Wnt reporter firefly/Renilla luciferase ratio relative to plate median (fold (linear ratio)); higher = more Wnt/beta-catenin reporter activation
Conditions: 24 h
Method in brief: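 Wnt activity (firefly/Renilla ratio) and cell health (raw Renilla) were read with Dual-Glo luciferase and median-centred plate by plate. HEK293T cells, at 4500 cells/well in white 384-well plates with DMEM plus 10% FBS at 37°C and 5% CO2, carried a transfected BAR firefly luciferase Wnt reporter, TK-Renilla and an expression plasmid. The chemicals were applied by robot at 0.01–100 uM for 24 h, beginning four hours after transfection, and results were averaged across four biological replicates.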

Row | Structure (SMILES) | Wnt reporter firefly/Renilla luciferase ratio (concentration: 0.1 uM) | Wnt reporter firefly/Renilla luciferase ratio (concentration: 1 uM) | Wnt reporter firefly/Renilla luciferase ratio (concentration: 10 uM) | Wnt reporter firefly/Renilla luciferase ratio (concentration: 100 uM) | Wnt reporter firefly/Renilla luciferase ratio (concentration: 0.01 uM) | Wnt reporter firefly/Renilla luciferase ratio (concentration: .1 uM)
1 | Cc1cccc(C)c1O [2,6-Dimethylphenol] | 1.32 | 0.992 | 1.45 | 1.16 | – | –
2 | CC(C)c1cccc(C(C)C)c1NC(=O)[N-]S(=O)(=O)c1cc(C(C)(C)O)co1.[Na+] | 1.05 | 1.08 | 1.2 | 1.05 | – | –
3 | NCCO [Ethanolamine] | – | 0.968 | 1.41 | 2.04 | – | 1.09
4 | CCCCCCCCCCCCCCOS(=O)(=O)[O-].[Na+] [Sodium myristyl sulfate] | 1.14 | 1.11 | 1.06 | 0.293 | – | –
5 | NS(=O)(=O)c1cc2c(cc1Cl)NCNS2(=O)=O [Hydrochlorothiazide] | 1.41 | 1.17 | 1.12 | 1.32 | – | –
6 | C=CCc1ccc(O)c(OC)c1 [Eugenol] | 1.02 | 1.13 | 1.19 | 1.55 | – | –
7 | CC[C@]1(O)C[C@H]2C[N@](CCc3c([nH]c4ccccc34)[C@@](C(=O)OC)(c3cc4c(cc3OC)N(C=O)[C@H]3[C@@](O)(C(=O)OC)[C@H](OC(C)=O)[C@]5(CC)C=CCN6CC[C@]43[C@@H]65)C2)C1 [Vincristine] | – | – | 0.418 | – | 0.387 | –
8 | OCCO [Ethylene glycol] | 1.37 | 1.07 | 1.12 | 1.27 | – | –
9 | O=C(O)c1cccnc1 [Nicotinic acid] | 1.02 | 1.17 | 0.874 | 1.27 | – | –
10 | CC(=O)c1ccccc1 [Acetophenone] | 1.48 | 1.03 | 1.27 | 1.46 | – | –
11 | CCCCCCCCCC(=O)O [Decanoic acid] | 1.43 | 1.04 | 1.39 | 0.794 | – | –
12 | C=C(C)C(N)=O [Methacrylamide] | 1.22 | 1.04 | 1.05 | 1.25 | – | –
13 | C#C[C@]1(O)CC[C@H]2[C@@H]3CCC4=CC(=O)CC[C@@H]4[C@H]3CC[C@@]21CC [Norgestrel] | 0.82 | 1.09 | 1.07 | 1.36 | – | –
14 | CCCCOC(=O)CCCCCCCCC(=O)OCCCC [Dibutyl decanedioate] | 0.951 | 0.896 | 0.802 | 2.33 | – | –
15 | CCCCCC(=O)O [Hexanoic acid] | 1.02 | 0.926 | 1.05 | 1.27 | – | –
16 | CC(=O)OC1CC(C)OC(C)O1 (stereo not drawn) [Dimethoxane] | 1.1 | 0.976 | 0.952 | 0.736 | – | –
17 | Cl.Nc1ccn([C@@H]2O[C@H](CO)[C@@H](O)[C@@H]2O)c(=O)n1 [Cytarabine hydrochloride] | 1.1 | 0.941 | 0.171 | 0.125 | – | –
18 | O=C(OCCCCCCOC(=O)c1ccccc1)c1ccccc1 [Hexane-1,6-diyl dibenzoate] | 0.955 | 0.846 | 1.01 | 1.37 | – | –
19 | CCOCCOCCO [2-(2-Ethoxyethoxy)ethanol] | 0.833 | 1.24 | 0.948 | 1.26 | – | –
20 | S=C([S-])NCCNC(=S)[S-].S=C([S-])NCCNC(=S)[S-].[Mn+2].[Zn+2] [Mancozeb] | 0.999 | 0.95 | 0.951 | – | 0.932 | –

Row | Structure (SMILES) | Wnt reporter firefly/Renilla luciferase ratio (concentration: 0.1 uM) | Wnt reporter firefly/Renilla luciferase ratio (concentration: 1 uM) | Wnt reporter firefly/Renilla luciferase ratio (concentration: 10 uM) | Wnt reporter firefly/Renilla luciferase ratio (concentration: 100 uM) | Wnt reporter firefly/Renilla luciferase ratio (concentration: 0.01 uM) | Wnt reporter firefly/Renilla luciferase ratio (concentration: .1 uM)
21 | COC(=O)c1ccccc1C(=O)O [Monomethyl phthalate] | 1.05 | 1.09 | 1.11 | 1.4 | 1.05 | –
22 | CCCCCCC(C=O)=Cc1ccccc1 [2-Benzylideneoctanal] | 0.942 | 0.906 | 0.822 | 0.757 | – | –
23 | CC(C)CC(C=O)NC(=O)C(CC(C)C)NC(=O)C(CC(C)C)NC(=O)OCc1ccccc1 (stereo not drawn) | 0.85 | 2.61 | – | – | 0.993 | –
24 | COc1ccc(CC(N)C(=O)NC2C(CO)OC(n3cnc4c(N(C)C)ncnc43)C2O)cc1 (stereo not drawn) [Puromycin] | 0.78 | 0.249 | – | – | 0.865 | –
25 | CCCCCOC(C)=O [Pentyl acetate] | 1.22 | 0.968 | 1.4 | 1.61 | – | –
26 | [Cl-].c1ccc(C[n+]2cccc3ccccc32)cc1 [1-Benzylquinolinium chloride] | 0.993 | 0.903 | 1.05 | – | – | –
27 | CC1(C)C(=O)NC(=O)N1CO [1-(Hydroxymethyl)-5,5-dimethylhydantoin] | 1.14 | 0.992 | 1.12 | 1.59 | – | –
28 | Cc1ccc(N(C)C)cc1 [N,N,4-Trimethylaniline] | 1.08 | 1.2 | 1.06 | 0.933 | – | –
29 | COc1cc2c3c(n(CCCn4ccnc4)c(=O)c2cc1OC)-c1cc2c(cc1C3=O)OCO2.Cl | 0.457 | 0.72 | 0.631 | 0.938 | 1.15 | –
30 | CC(C)(C)c1ccc(O)c(C(C)(C)C)c1 [2,4-Di-tert-butylphenol] | 0.984 | 1.32 | 1.13 | 1.1 | – | –
31 | O=C(N[C@@H](Cc1ccccc1)[C@@H](O)C(=O)N1C[C@@H](O)[C@@H](O)C1)c1cc2cc(Cl)ccc2[nH]1 [Ingliforib] | 1.29 | 1.69 | 0.888 | 0.353 | – | –
32 | OC(Cn1cncn1)(Cn1cncn1)c1ccc(F)cc1F [Fluconazole] | 1.15 | 0.884 | 1.33 | 1.25 | – | –
33 | CC(=O)c1ccc2c(c1)[C@H](NC(=O)c1ccc(F)cc1)[C@@H](O)C(C)(C)O2 [Carabersat] | 1.27 | 1.07 | 1.04 | 1.43 | – | –
34 | COC(=O)CC(=O)OC [Dimethyl malonate] | 1.02 | 1.16 | 0.907 | 1.28 | – | –
35 | CS(=O)(=O)O.Cc1nccn1-c1ccc(Sc2cccc(C3(C(N)=O)CCOCC3)c2)cc1 | 1.01 | 0.73 | 0.387 | 0.282 | – | –
36 | CCCCc1ccc2c(n1)[C@@H](c1ccc(OC)cc1C[C@H](C)C(=O)[O-])[C@H](C(=O)[O-])[C@H]2c1ccc2c(c1)OCO2.[Na+].[Na+] | 1.37 | 1.08 | 1.18 | 0.429 | – | –
37 | CC(=O)Oc1ccccc1C(=O)O [Aspirin] | 1.2 | 1.04 | 1.15 | 0.812 | – | –
38 | N#CSCSc1nc2ccccc2s1 [2-(Thiocyanomethylthio)benzothiazole] | 0.88 | 1.09 | 1.06 | – | 0.895 | –
39 | CCCCCCCCCCCCc1ccccc1S(=O)(=O)O [Dodecylbenzenesulfonic acid] | 1.14 | 1.13 | 1.2 | 1.04 | – | –
